Counter-ions that a name gives are not always drawn.
test system: Staphylococcus aureus Sa2 (MRSA, cystic fibrosis isolate); assay: growth reduction vs untreated control (OD550); higher = stronger antibacterial activity; conditions: 0.1 mM; 24 h
Description: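 Single-dose screen of the MedChem Express Drug Repurposing Library (0.1 mM, 1% DMSO) against planktonic MRSA S. aureus Sa2 (CF isolate) in TSB in 96-well plates, 37 °C aerobic, 24 h. Assays were run in triplicate and repeated twice.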

Row | SMILES | growth reduction
1 | CC(C)(C)c1cc(-c2cc(-c3ccc(C(=O)O)cc3)ccc2OCCO)ccc1N1CCCC1 [Trifarotene] | 100%
2 | CCCCN(CCCC)CCC(O)c1cc2c(Cl)cc(Cl)cc2c2cc(C(F)(F)F)ccc12 (stereo not given) [Halofantrine hydrochloride] | 100%
3 | Cc1cccc(Nc2ccccc2C(=O)O)c1C [Mefenamic acid] | 97.3%
4 | CSc1ccc2c(c1)N(CCC1CCCCN1C)c1ccccc1S2 (stereo not given) [Thioridazine (hydrochloride)] | 100%
5 | COC1=C(OC)C(=O)C(CCCCCCCCCC[P+](c2ccccc2)(c2ccccc2)c2ccccc2)=C(C)C1=O [Mitoquinone (mesylate)] | 100%
6 | C=C[C@@H]1C[C@]1(NC(=O)[C@@H]1C[C@@H]2CN1C(=O)[C@H](C(C)(C)C)NC(=O)O[C@@H]1C[C@H]1CCCCCc1nc3ccc(OC)cc3nc1O2)C(=O)NS(=O)(=O)C1CC1 [Grazoprevir] | 100%
7 | C#C[C@]1(O)CC[C@H]2[C@@H]3CCc4cc(OC5CCCC5)ccc4[C@H]3CC[C@@]21C [Quinestrol] | 100%
8 | COc1cc(F)c(F)c(Nc2ccc(I)cc2F)c1NS(=O)(=O)C1(C[C@H](O)CO)CC1 [Refametinib] | 100%
9 | CC(C)(C)CC(C)(C)c1ccc(OCCOCC[N+](C)(C)Cc2ccccc2)cc1 [Benzethonium chloride] | 100%
10 | CC(C)c1cc(Oc2c(Br)cc(NC(=O)CC(=O)O)cc2Br)ccc1O [Eprotirome] | 99.3%
11 | CC1(C)CC[C@]2(C(=O)O)CC[C@]3(C)[C@H](C(=O)C=C4[C@@]5(C)C=C(C#N)C(=O)C(C)(C)[C@@H]5CC[C@]43C)[C@@H]2C1 [Bardoxolone] | 100%
12 | COc1cc(NCc2ccc3nc(N)nc(N)c3c2C)cc(OC)c1OC [Trimetrexate] | 90.4%
13 | CC(=O)Oc1cc(C)c(OC(C)=O)c2ccccc12 [Vitamin K4] | 95.5%
14 | COc1ccc(Cl)c(Nc2nc3ccccc3nc2NS(=O)(=O)c2cccc(NC(=O)C(C)(C)N)c2)c1 [Pilaralisib] | 100%
15 | O=C(O)Cc1ccccc1Nc1c(Cl)cccc1Cl [Diclofenac] | 100%
16 | C/C=C(/C(=C/C)c1ccc(O)cc1)c1ccc(O)cc1 [Dienestrol] | 99.7%
17 | CC1=C(C)C(=O)C(CCCCCCCCCC[P+](c2ccccc2)(c2ccccc2)c2ccccc2)=CC1=O [Visomitin] | 100%
18 | C#C[C@]1(O)CC[C@H]2[C@@H]3CCc4cc(O)ccc4[C@H]3CC[C@@]21C [Ethynyl Estradiol] | 99.9%
19 | O=c1[nH]cc(F)c(=O)[nH]1 [5-Fluorouracil] | 97.1%
20 | COCc1c(C(C)C)nc(C(C)C)c(/C=C/[C@@H](O)C[C@@H](O)CC(=O)O)c1-c1ccc(F)cc1 [Cerivastatin (sodium)] | 93.6%

Row | SMILES | growth reduction
21 | O=C1Nc2ccc(Cl)cc2[C@@](C#CC2CC2)(C(F)(F)F)O1 [Efavirenz] | 96.6%
22 | COc1cc([C@@H]2c3cc4c(cc3[C@@H](O[C@@H]3O[C@@H]5CO[C@@H](c6cccs6)O[C@H]5[C@H](O)[C@H]3O)[C@H]3COC(=O)[C@H]23)OCO4)cc(OC)c1O [Teniposide] | 100%
23 | Nc1ncccc1-c1nc2ccc(-c3ccccc3)nc2n1-c1ccc(C2(N)CCC2)cc1 [Miransertib] | 97.6%
24 | CNCc1ccc(C)c(NC(=O)c2ccc(Nc3nc(-c4ccccc4)c4ccccc4n3)cc2)c1 | 100%
25 | O=C(O)CNC(=O)c1nc(Cl)c2ccccc2c1O | 100%
26 | COc1ccc2c(c1OCc1ccccc1)C[C@@H](C(=O)O)N(C(=O)C(c1ccccc1)c1ccccc1)C2 [Olodanrigan] | 95.1%
27 | C=CCc1ccc(O)c(-c2cc(CC=C)ccc2O)c1 [Magnolol] | 100%
28 | O=C(OCC(O)CO)c1ccccc1Nc1ccnc2cc(Cl)ccc12 (stereo not given) [Glafenine] | 100%
29 | COc1cc(C)c2c(Oc3cccc(C(F)(F)F)c3)c(OC)cc(NC(C)CCCN)c2n1 (stereo not given) [Tafenoquine (Succinate)] | 100%
30 | Cc1c(C)c2c(c(C)c1O)CCC(C)(COc1ccc(CC3SC(=O)NC3=O)cc1)O2 (stereo not given) [Troglitazone] | 97.5%
31 | CC(=O)c1cc2c(o1)C(=O)c1ccccc1C2=O [Napabucasin] | 100%
32 | COc1ccc(CN2CCN(C(c3ccc(F)cc3)c3ccc(F)cc3)CC2)c(OC)c1OC [Lomerizine dihydrochloride] | 100%
33 | CN1CCCC(CC2c3ccccc3Sc3ccccc32)C1 (stereo not given) [Metixene hydrochloride hydrate] | 100%
34 | CN[C@H]1CN(c2ccc3c(=O)c(C(=O)O)cn(-c4nccs4)c3n2)C[C@@H]1OC [Voreloxin (Hydrochloride)] | 100%
35 | Cc1cc(Nc2ncnc3ccc(NC4=NC(C)(C)CO4)cc23)ccc1Oc1ccn2ncnc2c1 [Tucatinib] | 91.9%
36 | Oc1c(Cl)cc(Cl)cc1Sc1cc(Cl)cc(Cl)c1O [Bithionol] | 99.2%
37 | Cc1ccc(C#Cc2ccc(S(=O)(=O)N[C@H](Cc3c[nH]c4ccccc34)C(=O)O)s2)cc1 | 98.4%
38 | COc1cc([C@H]2C(C#N)=C(N)Oc3c2ccc(N)c3N)cc(Br)c1OC [Crolibulin] | 98.1%
39 | NC(=O)N1CCC(CC(=O)N2CCC([C@H]3c4ncc(Br)cc4CCc4cc(Cl)cc(Br)c43)CC2)CC1 [Lonafarnib] | 94.3%
40 | CC(C)(O)c1ccccc1CC[C@@H](SCC1(CC(=O)O)CC1)c1cccc(/C=C/c2ccc3ccc(Cl)cc3n2)c1 [Montelukast (sodium)] | 100%
